Bioassay records: PubChem, several laboratories
CSC inhib = cancer stem cell inhibition. actives 1.1% (n = 300,000). cancer stem cell-like cells viability, luminescence. inhibition, % at 7.5 µM; in the data active means inhibition above about 75%; tested in HMLE shEcad cells
Gli-Sufu antag = Gli-Sufu pathway antagonism; inhibition, % at 5 µM; Sufu-KO-LIGHT fibroblasts, Gli luciferase reporter luminescence; AID 588413; actives 0.74% (n = 340,000);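 active means inhibition above about 55%, limit read from the data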
Beta apoptosis = blocks beta cell apoptosis | INS-1E cytokine-induced death, ATP luminescence, 48 h; percent of positive-control rescue, neutral wells zero | protection from apoptosis, % (test concentration not listed) | actives 0.8% (n = 300,000);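 active means Every replicate reaches about 75%, or at least half do and their mean reaches it too, limit read from the data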;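 further: higher means more ATP so stronger rescue from cytokine killing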
PAX8 inh HTS = PAX8 transcriptional activity inhibition. RMG-I TPO-luciferase reporter, SteadyGlo, 24 h. inhibition, % at 12.6 µM. actives 1.2% (n = 360,000);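 active means mean replicate inhibition at least 60% with every replicate also reaching 60%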;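 further: luciferase light reporting Pax8 driven TPO promoter activity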
Mdm2-MdmX inh = inhibitors of human Mdm2/MdmX interaction. O15151+Q00987. SaOS-2 split-luciferase Mdm2/MdmX complementation, luminescence. inhibition, % at 8 µM. actives 3% (n = 330,000);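 active means inhibition of at least 50% at 8 µM in the primary screen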
Target sequence (O15151 whole entry, looked up): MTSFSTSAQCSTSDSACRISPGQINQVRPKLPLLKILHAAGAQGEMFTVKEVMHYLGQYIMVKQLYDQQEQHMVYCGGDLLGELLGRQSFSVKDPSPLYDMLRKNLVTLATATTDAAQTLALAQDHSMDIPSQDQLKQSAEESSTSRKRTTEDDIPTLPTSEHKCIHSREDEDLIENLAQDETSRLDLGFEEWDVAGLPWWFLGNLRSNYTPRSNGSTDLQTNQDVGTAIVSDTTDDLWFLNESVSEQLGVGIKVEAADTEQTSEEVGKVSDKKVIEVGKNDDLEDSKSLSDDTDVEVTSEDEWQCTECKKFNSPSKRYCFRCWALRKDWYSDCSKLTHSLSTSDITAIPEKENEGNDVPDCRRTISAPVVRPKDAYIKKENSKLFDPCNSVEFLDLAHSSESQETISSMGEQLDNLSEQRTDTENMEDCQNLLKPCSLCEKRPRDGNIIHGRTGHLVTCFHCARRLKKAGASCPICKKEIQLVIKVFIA
Target sequence (Q00987 whole entry, looked up): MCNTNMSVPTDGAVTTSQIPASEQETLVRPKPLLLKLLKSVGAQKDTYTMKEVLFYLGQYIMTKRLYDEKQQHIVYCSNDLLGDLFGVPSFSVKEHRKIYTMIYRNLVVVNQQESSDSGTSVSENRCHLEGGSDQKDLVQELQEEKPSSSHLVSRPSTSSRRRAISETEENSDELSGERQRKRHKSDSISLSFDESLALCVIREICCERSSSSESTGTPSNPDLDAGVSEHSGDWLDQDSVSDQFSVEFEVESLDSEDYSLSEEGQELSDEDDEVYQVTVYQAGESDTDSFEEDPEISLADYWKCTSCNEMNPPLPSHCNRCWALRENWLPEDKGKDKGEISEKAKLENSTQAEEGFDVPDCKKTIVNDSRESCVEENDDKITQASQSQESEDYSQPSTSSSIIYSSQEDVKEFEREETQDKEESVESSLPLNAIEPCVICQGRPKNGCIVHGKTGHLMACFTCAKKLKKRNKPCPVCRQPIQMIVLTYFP
Shn3 3UTR inh = reduces Shn3 3'UTR luciferase signal in osteoblasts; inhibition, % at 12.5 µM; Clone20 osteoblast Shn3 3'UTR firefly luciferase, 24 h; AID 588674; actives 0.52% (n = 360,000);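 active means mean inhibition of at least 75% with every replicate also reaching 75%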
Mdm2 MdmX conf = human Mdm2/MdmX binding inhibition, confirmed; shares compounds with Mdm2-MdmX inh; luminescent assay; inhibition, % at 8 µM; actives 55% (n = 10,000); AID 489028; in the data active means inhibition above about 40%
Full FLuc ctr = counter-screen for Mdm2/MdmX inhibitors: full-length luciferase. actives 77% (n = 6,200). AID 504607. inhibition, % at 8 µM. shares compounds with Mdm2-MdmX inh. SaOS-2 full-length luciferase counterscreen, luminescence;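 active means mean inhibition at 8 µM reaching about 37%, which flags the compound as non-specific, limit read from the data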;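 further: p53-null SaOS-2 cells with luciferase driven by a doxycycline-inducible promoter; compound on cells about two nights before reading with doxycycline added after day one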
Numbers stand for hits; n = inactive; x = no result shown. Compounds with a hit are over-represented: about 4% of the library has one in this group of screens.

SMILES	CSC inhib	Gli-Sufu antag	Beta apoptosis	PAX8 inh HTS	Mdm2-MdmX inh	Shn3 3UTR inh	Mdm2 MdmX conf	Full FLuc ctr
O=C(Nc1nnc(-c2ccccc2SCc2ccccc2F)s1)Nc1ccccc1F	n	n	n	x	79	n	66	101
N=c1c(C(=O)NCc2ccc(F)cc2)cc2c(=O)n3ccccc3nc2n1Cc1ccco1	n	n	n	x	100.1	n	61.0	n
CC(C)(C)c1ccc(C(=O)NNC(=O)c2ccc(Cl)cc2)cc1	n	n	n	n	n	n	x	x
O=C(CCCN1C(=O)/C(=C/c2cccs2)SC1=S)Nc1ccccc1O	x	n	n	n	54	n	n	87
CCC(C)N(CC(=O)Nc1cccc(C)c1C)C(=O)CCl (stereo unspecified)	n	n	n	x	100	n	99	52
COc1cccc(NC(=O)Cn2c3ccc(OC)cc3c3nc4n(c(=O)c32)CCS4)c1	n	n	n	n	n	n	x	x
Cc1nn(-c2ccccc2)c(C)c1/C=N/NC(=O)c1cc(-c2ccc(Cl)s2)[nH]n1	n	n	n	n	56	n	59	49
CC(C)c1ccc(NC(=O)[C@H](Cc2c[nH]c3ccccc23)NC(=O)[C@@H]2Cc3ccccc3CN2)cc1	n	n	n	x	96.4	n	78.8	n
CC(C)C[C@H]1CN=C(Nc2ccccc2)N1CCCC1CCCCC1	n	n	n	n	50	n	n	x
CN1C(c2ccc(F)cc2)=CS/C1=C(/C#N)c1nnc(N2CCOCC2)n1-c1ccccc1	n	n	n	n	n	n	x	x
C[C@@H]1CN([C@@H](C)CO)C(=O)c2c(c3ccccc3n2C)-c2ccccc2CO[C@H]1CN(C)S(=O)(=O)c1cn(C)cn1	x	x	x	n	x	x	x	x
Cc1cccc(NS(=O)(=O)c2ccc(C)c(C(=O)OCC(=O)Nc3cc(C)on3)c2)c1	n	n	n	x	88	n	76	n
COc1ccc(-c2cc(C(F)F)n3ncc(C(=O)Nc4cc(C)on4)c3n2)cc1	n	n	n	n	59	n	n	x
COC(=O)c1cccc(NC(=O)/C=C/c2ccc3c(c2)OCO3)c1	n	n	n	n	n	n	x	x
Cc1c(C(=O)Nc2cccc(Cl)c2)oc2ccc(S(=O)(=O)N3CCC4(CC3)OCCO4)cc12	n	n	n	x	60.5	n	67.0	n
O=C(c1ccc2c(c1)N(Cc1cccc(Cl)c1)C(=O)c1ccccc1S2(=O)=O)N1CCN(c2ccccn2)CC1	n	n	n	n	64.7	n	n	x
COc1ccc(-c2c(-c3cc(OC)cc(OC)c3)n(C)c3ccc(-c4ccc(SC)cc4)cc23)cc1	n	n	n	n	n	n	x	x
Cc1onc(-c2ccccc2)c1C(=O)Nc1sc2c(c1C#N)CCC(C)C2 (stereo unspecified)	139.1	n	n	x	59.3	n	54.6	55.9
NC(=O)CC(NC(=O)c1ccc(Br)cc1)c1ccc(N2CCN(c3ccccc3)CC2)c([N+](=O)[O-])c1 (stereo unspecified)	n	n	x	n	n	n	x	x
Cc1ccc(S(=O)(=O)Nc2cccc3c2O[C@@H](CN(C)Cc2ccc(-c4ccccc4)cc2)[C@@H](C)CN([C@H](C)CO)C3=O)cc1	x	x	x	n	x	x	x	x
CC1CCN(C(=O)c2ccc3c(c2NCCO)C(=O)c2ccccc2C3=O)CC1	n	n	n	x	n	n	x	x
COc1cccc2oc3ccc(C#CC4(N)CCCCC4)cc3c(=O)c12	n	n	n	n	96	n	n	x
COc1ccc2c3c([nH]c2c1)[C@H](CO)N(C(=O)c1cccc(F)c1)CC31CN(C(=O)c2cccc(F)c2)C1	x	x	x	n	x	x	x	x
COc1ccc(Cl)cc1-c1nc(-c2ccc(Br)o2)no1	n	n	n	n	51.0	n	n	x
CN1C(=O)c2cc(NC(=O)Cc3cccs3)ccc2OC[C@@H]2O[C@@H](CC(=O)O)CC[C@H]21	x	x	x	n	x	x	x	x
SMILES	CSC inhib	Gli-Sufu antag	Beta apoptosis	PAX8 inh HTS	Mdm2-MdmX inh	Shn3 3UTR inh	Mdm2 MdmX conf	Full FLuc ctr
COc1ccc2c3c(n(C)c2c1)[C@@H](CO)N(C(=O)CC1CC1)CC31CCN(Cc2ccncc2)CC1	x	x	x	n	x	x	x	x
COc1ccc(S(=O)(=O)N(C)C[C@H]2Oc3ccc(NC(=O)Nc4ccc(C(F)(F)F)cc4)cc3C(=O)N([C@H](C)CO)C[C@@H]2C)cc1	n	n	n	93.5	73.8	n	n	x
c1ccc(-c2noc(-c3ccc4ccccc4c3)n2)nc1	n	62	n	x	80	89	83	n
O=C(Nc1ccccc1N1CCN(C(=O)c2ccc(Cl)cc2)CC1)c1ccc([N+](=O)[O-])o1	n	n	n	x	55.2	n	n	x
O=C([C@@H]1[C@@H](CO)[C@@H]2Cn3c(cccc3=O)[C@@H]2N1Cc1ccccc1Cl)N1CCCCC1	x	x	x	n	x	x	x	x
C[C@H]1CCCCO[C@H](CN(C)S(=O)(=O)c2ccc(F)cc2)[C@@H](C)CN([C@@H](C)CO)C(=O)c2cc(NC(=O)Cc3ccccc3)ccc2O1	x	x	x	n	x	x	x	x
CCN(CC)CCNC(=O)c1cn(-c2ccccc2)nc1-c1cccs1	n	n	n	n	n	n	x	x
CCCNC(=O)N(C)C[C@H]1Oc2ncc(Br)cc2C(=O)N([C@@H](C)CO)C[C@@H]1C	x	x	x	n	x	x	x	x
C[C@H]1CN([C@@H](C)CO)C(=O)c2cccc(NC(=O)Nc3ccc4c(c3)OCO4)c2O[C@@H]1CN(C)C(=O)Nc1ccccc1	x	x	x	n	x	x	x	x
CC(C)C#Cc1cnc2c(c1)C(=O)N([C@@H](C)CO)C[C@@H](C)[C@@H](CN(C)C(=O)c1ccccc1F)O2	x	x	x	n	x	x	x	x
COc1cccc(C#Cc2ccc([C@H]3[C@@H](CO)N4C(=O)CN(S(=O)(=O)c5ccccc5C)C[C@@H]34)cc2)c1	x	x	x	n	x	x	x	x
CS(=O)(=O)Nc1ccc2c(c1)[C@H]1C[C@H](CC(=O)O)O[C@@H](CO)[C@H]1O2	x	x	x	n	x	x	x	x
